Only a selection was taken, and hits are over-represented in it overall.
Methyltransferases – Primary Screen for Target Class Profiling of Small Molecule Inhibitors of Methyltransferases. AID 1745853, 2022. calls only at 40 µM. 25,000 compounds, 3.9% hits. purified enzyme, MTase-Glo SAH luminescence; active compounds read low; call rule not given here
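Each enzyme was assayed with SAM and its substrate. SAH formation detected by MTase-Glo luminescence; single-point 40 uM screen[…].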
Calls only; ! = not confirmed by another sample.

`CCOc1ccc(CN2C(=O)c3nc4ccccc4n3CC2(C)C(=O)NC2CCCCC2C)cc1` (stereo unspecified) gave Methyltransferases inactive.
`Cc1ccc(Cn2c(=O)c3ccccc3n3c(CCC(=O)N4CC=C(c5ccccc5)CC4)nnc23)cc1` gave Methyltransferases inactive.
For O=c1c2ccccc2n2c(SCc3cccc(F)c3)nnc2n1CCc1ccccc1 the results were Methyltransferases inactive.
CC1(C)CCCC2(C)C(C(=O)O)=CCC12 (stereo unspecified) was read as Methyltransferases inactive.
Screening CCOc1ccc(CCN2C(=O)c3ccc(-c4ccccc4)n3CC2(C)C(=O)NC2CCCC2)cc1 (stereo unspecified) returned Methyltransferases inactive.
`CCN(Cc1ccccc1)C(=O)CCn1ccc2cc(S(=O)(=O)N3CCCCC3)ccc21` gave Methyltransferases inactive.
`CCOCCCNC(=O)CCc1nnc2n(Cc3ccc(F)cc3)c(=O)c3ccccc3n12` gave Methyltransferases inactive.
`Cc1cc(C)cc(N2C(=O)c3ccc(-c4ccco4)n3CC2(C)C(=O)NCc2ccc(Cl)cc2)c1` (stereo unspecified) gave Methyltransferases inactive.
O=C(Nc1ccc(F)cc1F)N1Cc2c(sc3c2CCCC3)-n2cccc2C1c1ccccc1 (stereo unspecified) was read as Methyltransferases inactive.
`COc1ccc(NC(=O)CSc2nnc3n(Cc4ccc(C)cc4)c(=O)c4ccccc4n23)cc1` gave Methyltransferases inactive.
CCCn1c(=O)c2ccccc2n2c(SCC(=O)NC(C)C)nnc12 was read as Methyltransferases inactive.
`CCOc1cccc(C2c3cccn3-c3sc4c(c3CN2C(=O)NCCCOC)CCCC4)c1` (stereo unspecified) gave Methyltransferases inactive.
`CC(C)c1ccc(-c2cc3n(n2)CC(C)(C(=O)NC2CCCCC2)N(Cc2ccco2)C3=O)cc1` (stereo unspecified) gave Methyltransferases inactive.
Screening COc1cc2nc(N3CCN(C)CC3)nc(NC3CCN(Cc4ccccc4)CC3)c2cc1OC returned Methyltransferases active!.
CCCCN1C(=O)c2cc(C(=O)Nc3cc(F)ccc3F)nn2CC1(C)C(=O)NC1CCCC1 (stereo unspecified) was read as Methyltransferases inactive.
CCN1C(=O)c2cc(C(=O)NCc3cc(OC)ccc3OC)nn2CC1(C)C(=O)NC1CCCC1 (stereo unspecified) was read as Methyltransferases inactive.
`CCOC(=O)c1cc2n(n1)CC(C)(C(=O)NC1CCC(C)CC1)N(Cc1ccc3c(c1)OCO3)C2=O` (stereo unspecified) gave Methyltransferases inactive.
`CC(C)CCNC(=O)C1(C)Cn2c(cc3ccccc32)C(=O)N1Cc1cccc(Cl)c1` (stereo unspecified) gave Methyltransferases inactive.
For O=C1C(SCCO)=C(SCCO)C(=O)c2ccccc21 the results were Methyltransferases active.
`COC(=O)c1cc2n(n1)CC(C)(C(=O)NC1CCCCCC1)N(c1cccc(F)c1)C2=O` (stereo unspecified) gave Methyltransferases inactive.
COc1ccc(C(O)C(C)OC2OC(CO)C(O)C(O)C2O)cc1 (stereo unspecified) was read as Methyltransferases inactive.
Screening CCCn1c(=O)c2cc(Cl)ccc2n2c(=O)n(CC(=O)Nc3cccc(F)c3)nc12 returned Methyltransferases inactive.
CCc1cc2c(cc3n2CC(C)(C(=O)NC2CCCCCC2)N(c2cccc(OC)c2)C3=O)s1 (stereo unspecified) was read as Methyltransferases inactive.
CC(CN(C)C)CN1c2ccccc2CCc2ccccc21 (stereo unspecified) was read as Methyltransferases inactive.
`COc1ccc(N(C)c2nc(C)nc3ccccc23)cc1` gave Methyltransferases inactive.
Cc1ccc(Cn2c(=O)c3ccccc3n3c(=O)n(CC(=O)Nc4ccc(C)cc4C)nc23)cc1 was read as Methyltransferases inactive.
For Cc1ccc(N2CCN(S(=O)(=O)c3cc4c(cc3C)n(C)c(=O)n4C)CC2)c(C)c1 the results were Methyltransferases inactive.
O=c1cc(N2CCOCC2)oc2c(NCC3CCOCC3)nccc12 was read as Methyltransferases inactive.
Cc1ccc(NC(=O)CSc2nnc3n(Cc4ccc(F)cc4)c(=O)c4ccccc4n23)c(C)c1 was read as Methyltransferases inactive.
`Nc1nonc1-c1nc2cnccc2n1C1CCCCC1` gave Methyltransferases active.
Screening COc1ccccc1N1CCN(c2nc3c(S(=O)(=O)c4ccccc4)nnn3c3ccccc23)CC1 returned Methyltransferases inactive.
`COC(=O)C1=COC(O[C@@H]2O[C@H](COC(=O)/C=C/c3ccc(O)cc3)[C@@H](O)[C@H](O)[C@H]2O)C2C(CO)=CCC12` (stereo partly specified) gave Methyltransferases inactive.
`Cc1cc(C)cc(NS(=O)(=O)c2cc3c(cc2C)n(C)c(=O)n3C)c1` gave Methyltransferases inactive.
Screening CCOC(=O)CCN(C(=O)c1ccc2c(c1)nc(CNc1ccc(C(=N)N)cc1)n2C)c1ccccn1 returned Methyltransferases active.
Screening CCCCOc1ccccc1-c1cc2n(n1)CC(C)(C(=O)NC1CCCCCC1)N(CC)C2=O (stereo unspecified) returned Methyltransferases inactive.
CCCn1c(=O)c2ccccc2n2c(=O)n(Cc3cccc(OC)c3)nc12 was read as Methyltransferases inactive.
Screening C=C[C@H]1[C@H](O[C@@H]2O[C@H](CO)[C@@H](O)[C@H](O)[C@H]2O)OC=C(C(=O)OC)[C@H]1CC(=O)O returned Methyltransferases inactive.
`CC1CCN(CCCNC(=O)CCc2nnc3n(Cc4ccc(F)cc4)c(=O)c4ccccc4n23)CC1` gave Methyltransferases active.
For O=c1[nH]ccc2nc(-c3ccc(CN4CCC(c5nc(-c6ccccn6)n[nH]5)CC4)cc3)c(-c3ccccc3)cc12 the results were Methyltransferases active.
CCCCN1C(=O)c2ccccc2C(C(=O)NC2CC2)C12CCCCC2 (stereo unspecified) was read as Methyltransferases inactive.
For CC(C)(C)NC(=O)Cn1nc2n(Cc3ccccc3)c(=O)c3ccc(C(=O)NC4CCCC4)cc3n2c1=O the results were Methyltransferases inactive.
`CC(C)n1c(=O)c2ccc(C(=O)NC3CCCC3)cc2n2c(=O)n(Cc3ccc(F)cc3Cl)nc12` gave Methyltransferases inactive.
Cc1cc(C)c(S(=O)(=O)n2cc(C)cc2C)c(C)c1 was read as Methyltransferases active.
Cn1cc(C(=O)OCC2CCN(CCNS(C)(=O)=O)CC2)c2ccccc21 was read as Methyltransferases inactive.
For Cc1ccc(C)c(N2C(=O)c3cc4occc4n3CC2(C)C(=O)NC2CCCC(C)C2C)c1 (stereo unspecified) the results were Methyltransferases inactive.
For COc1ccc2cc3n(c2c1)CC(C)(C(=O)NC1CCCC1)N(CCC(C)C)C3=O (stereo unspecified) the results were Methyltransferases inactive.
Screening CCOc1ccccc1CN1C(=O)c2cc3sccc3n2CC1(C)C(=O)NC1CCCCCC1 (stereo unspecified) returned Methyltransferases inactive.
